Several values for one entry are separate records, joined by “and”; a condition that tells them apart may be missing. Identical values can stand only once. About 83,000 compounds went through this panel and 20% of them were active in at least one assay; those are over-represented in the sample as a whole.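 Each cell line was grown in a 96-well plate and treated with one concentration of compound for 48 hours. Values below 10 were considered active.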 Values without a mark were called inactive. Activity calls are given as the source filed them.
Each compound was assayed on MDA-MB-468 breast (assay: NCI-60 one-dose screen, 48 h (100 = growth as untreated, 0 = no growth, -100 = all killed)). Settings: 10 µM unless noted.

| SMILES | growth |
| --- | --- |
| CC(=O)O[C@H]1CC[C@]2(C)[C@H]3CC=C4[C@@H]5CC(C)(C)CC[C@]5(C(=O)N5CCN(CCC#N)CC5)CC[C@@]4(C)[C@]3(C)CC[C@H]2C1(C)C | 32.2% |
| O=c1c2c(c3ccccc3n1-c1ccccc1)NC(=S)NC2c1ccc(Cl)cc1 (stereo not given) | 115% |
| COc1cc(OC)c(C2C(Cl)C(=O)N2Nc2ncnc3ccccc23)cc1OC (stereo not given) | 92.5% |
| CCCCNCCCCCNc1cc(OC)cc2cccnc12 | 68.8% |
| CCN(CCNS(C)(=O)=O)c1ccc(N)c(C)c1 | 56.5% and 69.7% |
| Cn1ccnc1C(=O)/C=C/c1ccc(C(=O)Nc2ccccc2F)cc1 | 22.3% |
| COc1cc(CNC(=O)CCCC/C=C/C(C)C)ccc1OCc1cn(-c2ccc([N+](=O)[O-])cc2)nn1 | 77.4% |
| COc1cc(C(=O)O)c(O)c(C(C)(C)C)c1 | 100% |
| COc1cc(/C=C/C(=O)c2c(-c3ccc(Cl)cc3)nc3sc(C)nn23)cc(OC)c1OC | 65.7% |
| CN(C)c1ccc(N=C2C=CC(=O)c3ccccc32)cc1 | 65.6% |
| CN1CCN(Cc2ccc(NC(=O)c3cncc(C#Cc4cnc(N)c5ccccc45)c3)cc2C(F)(F)F)CC1 | -80.8% (active) |
| Cc1cc(-c2noc(C(F)(F)F)n2)ccc1N1CCN(c2cc(C(=O)N(C)C)no2)CC1 | 15.2% |
| CCN(CC)CCCC(C)Nc1c2c(nc3ccc(OC)cc13)CCCC2 (stereo not given) | 98.8% |
| NC(=O)c1cccc(-c2ccccc2N2CCCCC2)c1 | 94.2% |
| O=S(=O)(O)c1cccc(Nc2ccc3ccccc3c2)c1 | 105% |
| FC(F)(F)Sc1ccc(/C=C/c2cc(/C=C/c3ccc(SC(F)(F)F)cc3)n(-c3ccccc3)n2)cc1 | 95.8% |
| CC1=Nc2cnc(Nc3ccc(OCCN4CCCCC4)cc3)nc2Nc2ccccc21 | 63.4% |
| CNC(=O)c1cc(-c2ccc(NC(=S)Nc3cc(C(F)(F)F)cc(C(F)(F)F)c3)cc2)nc2cccnc12 | -8.04% (active) |
| O=S(=O)(NCCCNc1nccc(-c2c(-c3cccc(O)c3)nc3occn23)n1)c1ccc(Br)cc1 | 96.3% |
| COCCNC(=O)c1ccc(-c2nc3ccc4[nH]ncc4c3c3c2CCCC3)cc1 | 4.81% (active) |

| SMILES | growth |
| --- | --- |
| Cn1c(N)c(N=O)c(=O)n(C)c1=O | 122% and 112% |
| CCCCCSB(SCCCCC)c1ccccc1 | 102% |
| C[N+](C)(C)CCCCCCCCCC[N+](C)(C)C | 79.6% |
| NCCn1cc(-c2nc(-c3c[nH]c4ncccc34)cs2)c2cc(F)ccc21 | 64.9% |
| CCOc1ccc2cc(-c3nn(CC4CCN(C)CC4)c4ncnc(N)c34)ccc2c1 | 85.6% and 42% |
| COc1nc2ccc(C)cc2cc1-c1nc2c(cnn2-c2ccccc2)c(=O)[nH]1 | 69.4% |
| COc1ccc2c(c1)CCCC21C(=O)Nc2c(Cl)cccc21 (stereo not given) | 109% |
| CN1CSC(=S)N(Cc2ccccc2)C1 | 7.55% (active) |
| COc1ccc(C)cc1OC | 137% |
| Cc1cc(N2CCCCCC2)nc(N2CCN(CC(=O)Nc3ccc4c(ccn4Cc4ccccc4)c3)CC2)n1 | 17.4% |
| COc1cc(/C=C2\C(=O)Nc3ccc(N(C)C)cc32)cc(OC)c1OC | -2.28% (active) |
| O=[N+]([O-])c1ccc(N/N=C\c2cc(Cl)ccc2O)nc1 | -2.47% (active) |
| CCN(CC)CCn1c2ccc(OC)cc2c2sc3cc(OC)ccc3c(=O)c21 | 14.5% |
| c1cc(OCCN2CCCC2)ccc1CNc1ccc2nc(CCC3CCCCC3)[nH]c2c1 | 43.6% |
| N=C(N)c1ccc(-c2ccc(-c3ccc(F)cc3)s2)cc1 | -90.7% (active) |
| Oc1ccc(Cl)cc1Cc1cc(Cl)ccc1O | 19.2% |
| Fc1ccc(Nc2nc(NCCNc3ccnc4cc(Cl)ccc34)nc(N3CCOCC3)n2)cc1 | 16.7% |
| C=C1C(=O)O[C@H]2[C@H]1CC/C(COC(=O)/C=C\C(=O)NCc1ccc(Cn3c(=O)sn(CCCC)c3=O)cc1)=C\CC[C@@]1(C)O[C@@H]21 | -70.9% (active) |
| CNC(=O)c1cc(Oc2ccc(NC(=O)c3[nH]c(SC)nc3-c3ccc(F)cc3)cc2)ccn1 | 70.9% |
| c1ccc(Cn2cc(-c3nc4ccccc4s3)c3cccnc32)cc1 | 99.4% |

Source: PubChem BioAssay (NCI)
